Assay results from PubChem BioAssay (NCATS).
Records with an inconclusive call do not appear. Activity calls are given as the source filed them. The call rests on the fitted dose curve; in most records, active means well fitted inhibition curve with a large enough effect; inconclusive means small, poorly fitted or top-dose-only effect, or effect the other way; inactive means flat fitted curve, though single readings scatter.

The compounds below were run against Ubiquitin carboxyl-terminal hydrolase 2 (Homo sapiens) (UniProt O75604) (assay: qHTS Validation Assay for Inhibitors of Ubiquitin-specific Protease USP2a Using CHOP2 as the Reporter (AID 463106)). Details: USP2a cleavage of CHOP2 reporter, enzymatic; series mostly up to 38.3 µM.
Source text: NIH Molecular Libraries Screening Centers Network [MLSCN]
NIH Chemical Genomics Center [NCGC]
PI Name: Nicholson, Ben. Progenra Inc, Malvern, PA
Homeostasis of cellular proteins is maintained through a combination of synthesis and degradation. The pathway that accounts for the majority of protein degradation is the ubiquitin-proteasomal pathway. Ubiquitin (Ub) is highly conserved in all cells and the generation of a multi-Ub chain typically targets proteins for degradation by the proteasome. However, ubiquitination is highly reversible and dynamic. Deubiquitination, the reverse process, is catalyzed through the action of enzymes referred to as isopeptidases or deubiquitinating enzymes (DUBs). This group of enzymes is collectively responsible for maintaining adequate pools of free ubiquitin and regulating the ubiquitination status of cellular proteins. The class of DUBs referred to as the ubiquitin-specific proteases (USP) family functions endoproteolytically to cleave Ub chains from a wide range of protein substrates. USP2a deubiquitinates fatty acid synthase (FASN) which has recently been identified as an emerging oncology target. To identify inhibitors of USP2a a cell-free assay was employed.
The reporter enzyme chosen is an enterokinase called CHOP2, which is activated when the Ub is cleaved by USP2. The free and now activated reporter can subsequently act on its reporter substrate. […] The assay was developed by Progenra, Inc. and has been licensed for sale by LifeSensors, Inc. as Ub-CHOP2-Reporter-Kit (#PR1101).
NCGC Assay Protocol Summary:
The assay buffer, prepared fresh at the day of the assay, contains 20mM Tris-HCl pH 8.0, 2mM CaCl2, 2mM beta-Mercaptoethanol, 0.05% CHAPS. 3ul of 20nM (10nM final) USP2 core, which is stored on ice, is dispensed into a medium-binding black solid Kalypsys 1,536 well plate using the Kalypsys dispenser. The assay plate is then pinned with 23nL compound with the Kalypsys pintool in columns 5-48. The controls are pinned as follows: column 1 two-fold dilutions of 2M NEM in duplicate; column 2 2M NEM (final concentration 38.2mM); column 3&4 DMSO. The assay plate is incubated at RT for 30min. Subsequently, 1.5uL of 100nM (25nM final) Ub-CHOP2 and 1.5uL of 100nM (25nM final) Reporter Substrate (both stored on ice and protected from light) were dispensed into the plate using the Kalypsys dispenser. Plates were read after 60min RT incubation on a ViewLux (Perkin Elmer) plate reader using the following wavelengths Ex 485nm /Em 531nm.
Data were normalized to the to AC100 inhibition (NEM). Concentration-response curves were fitted to the normalized data and the concentration-response curves were then classified based on curve quality (r2), response magnitude and degree of measured activity. The time zero reading was used to flag fluorescence artifacts.
Keywords: ubiquitination, deubiquitination, proteases, profluorescent, MLSMR, MLPCN, NIH Roadmap, qHTS, NCGC

Chain of Ubiquitin carboxyl-terminal hydrolase 2 (Homo sapiens) (O75604 whole entry, looked up): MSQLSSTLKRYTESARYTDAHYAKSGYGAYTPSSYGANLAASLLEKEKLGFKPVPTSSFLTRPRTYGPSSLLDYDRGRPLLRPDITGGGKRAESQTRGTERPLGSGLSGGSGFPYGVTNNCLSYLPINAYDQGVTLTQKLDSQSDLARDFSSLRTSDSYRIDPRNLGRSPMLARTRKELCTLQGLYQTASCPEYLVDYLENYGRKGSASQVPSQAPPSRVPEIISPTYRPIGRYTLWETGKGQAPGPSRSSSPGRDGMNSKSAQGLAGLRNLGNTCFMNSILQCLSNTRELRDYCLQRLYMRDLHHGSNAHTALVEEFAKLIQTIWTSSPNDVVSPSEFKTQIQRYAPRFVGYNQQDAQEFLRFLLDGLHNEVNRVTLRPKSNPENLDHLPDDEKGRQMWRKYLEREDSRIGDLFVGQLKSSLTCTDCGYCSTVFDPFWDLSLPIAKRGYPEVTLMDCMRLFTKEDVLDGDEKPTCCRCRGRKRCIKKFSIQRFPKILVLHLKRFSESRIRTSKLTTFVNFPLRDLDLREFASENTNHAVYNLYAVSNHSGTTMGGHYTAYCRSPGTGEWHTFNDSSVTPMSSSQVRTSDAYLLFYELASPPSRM

Row | Compound | outcome
1 | CCN1CCc2nc(N)oc2CC1 | inactive
2 | COc1cc(Cc2cnc(N)nc2N)cc(OC)c1OC | inactive
3 | CC(=O)Nc1nnc(S(N)(=O)=O)s1 | inactive
4 | CCn1cc(C(=O)O)c(=O)c2cc3c(cc21)OCO3 | inactive
5 | CC(C)(C)c1ccc(C(=O)CCCN2CCC(OC(c3ccccc3)c3ccccc3)CC2)cc1 | inactive
6 | C[C@]12CC[C@@H]3c4ccc(O)cc4C[C@@H](CCCCCCCCCS(=O)CCCC(F)(F)C(F)(F)F)[C@H]3[C@@H]1CC[C@@H]2O (stereo not given in full) | inactive
7 | C[C@@H](O)[C@H]1C(=O)N2C(C(=O)O)=C(SCCN=CN)C[C@H]12 | inactive
8 | CC(=O)OC(C)C[N+](C)(C)C (stereo not given) | inactive
9 | NC(N)=N/N=C/c1c(Cl)cccc1Cl | inactive
10 | CO[C@@]1(NC(=O)CSCC#N)C(=O)N2C(C(=O)O)=C(CSc3nnnn3C)CS[C@@H]21 | inactive
11 | Cc1nc2c([nH]1)c(=O)n(C)c(=O)n2Cc1ccco1 | inactive
12 | COC(=O)C1=C(C)NC(C)=C(C(=O)OCCN(C)Cc2ccccc2)C1c1cccc([N+](=O)[O-])c1 (stereo not given) | inactive
13 | NC/C=C/C(=O)O | inactive
14 | CCn1ccnc1CC1COc2ccccc2O1 (stereo not given) | inactive
15 | CN(C)C/C=C(/c1ccc(Br)cc1)c1cccnc1 | inactive
16 | CC(C)(Oc1ccc(CCNC(=O)c2ccc(Cl)cc2)cc1)C(=O)O | inactive
17 | CC(=O)Oc1cc(C(C)C)c(OCCN(C)C)cc1C | inactive
18 | C[n+]1cc2c3c(ccc2c2ccc4cc5c(cc4c21)OCO5)OCO3 | inactive
19 | NC1=NCC2c3ccccc3Cc3ccccc3N12 (stereo not given) | inactive
20 | CCNC(=O)N1CCN(CCCC(c2ccc(F)cc2)c2ccc(F)cc2)CC1 | inactive

Row | Compound | outcome
21 | CN(C)C(=O)Oc1cccc([N+](C)(C)C)c1 | inactive
22 | COCC(=O)O[C@]1(CCN(C)CCCc2nc3ccccc3[nH]2)CCc2cc(F)ccc2[C@@H]1C(C)C | inactive
23 | CC(C(=O)O)c1ccc(CC2CCCC2=O)cc1 (stereo not given) | inactive
24 | COc1ccc([C@@H]2Sc3ccccc3N(CCN(C)C)C(=O)[C@@H]2OC(C)=O)cc1 | inactive
25 | O=c1[nH]c(=O)n([C@H]2C[C@H](O)[C@@H](CO)O2)cc1Br | inactive
26 | CN1C[C@H](C(=O)N[C@]2(C)O[C@@]3(O)[C@@H]4CCCN4C(=O)[C@H](Cc4ccccc4)N3C2=O)C[C@@H]2c3cccc4[nH]cc(c34)C[C@H]21 | inactive
27 | Cc1ccc(S(=O)(=O)NC(=O)NN2CCCCCC2)cc1 | inactive
28 | CCCCNc1ccc(C(=O)OCCN(C)C)cc1 | inactive
29 | CN=C(NC#N)NCCSCc1nc[nH]c1C | inactive
30 | Cc1nc2ccccn2c(=O)c1CCN1CCC(C(=O)c2ccc(F)cc2)CC1 | inactive
31 | CC(=O)[C@@]1(O)CC[C@H]2[C@@H]3CCC4=CC(=O)CC[C@]4(C)[C@H]3CC[C@@]21C | inactive
32 | COC(=O)[C@H]1[C@H]2C[C@@H]3c4[nH]c5cc(OC)ccc5c4CCN3C[C@H]2C[C@@H](OC(=O)c2cc(OC)c(OC)c(OC)c2)[C@@H]1OC | inactive
33 | CCO/C([O-])=N/c1c[n+](N2CCOCC2)no1 | inactive
34 | CN(C)CC/C=C1\c2ccccc2COc2ccccc21 | inactive
35 | CN1CCN(CC(=O)N2c3ccccc3C(=O)Nc3cccnc32)CC1 | inactive
36 | CCOC(=O)c1cnc2c(cnn2CC)c1NN=C(C)C | inactive
37 | OC(CCN1CCCCC1)(c1ccccc1)C1CCCCC1 (stereo not given) | inactive
38 | N[C@@H](COP(=O)(O)O)C(=O)O | inactive
39 | CCCN1C[C@H](CSC)C[C@@H]2c3cccc4[nH]cc(c34)C[C@H]21 | inactive
40 | CCc1cccc(N(C)C(N)=Nc2cccc3ccccc23)c1 | inactive
